# Measurements taken from PubChem BioAssay (NCI).
# The panel holds about 83,000 compounds, 20% with a hit somewhere; the sample as a whole holds those more often.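 How to read the values: 0–100, growth inhibition (40 = 60% inhibited); 0, no net growth; -100 to 0, cell death (-40 = 40% of starting cells died; -100 = all dead).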 Values without a mark were called inactive. The source made the active and inactive calls. How the source made its calls: active means growth percent below 10; inactive means the rest.
# Columns and labels:
# Assay in all cases: NCI-60 one-dose screen, 48 h (100 = growth as untreated, 0 = no growth, -100 = all killed)
# Conditions in all cases: 10 µM unless noted
# [1] = system: NCI-H23 lung
# [2] = system: NCI-H226 lung
# [3] = system: NCI-H322M lung
# [4] = system: HOP-62 NSCLC
# [5] = system: NCI-H460 lung
# [6] = system: HOP-92 NSCLC
# [7] = system: NCI-H522 lung
# [8] = system: A549/ATCC NSCLC
# [9] = system: 786-0 renal
# [10] = system: DU-145 prostate
# [11] = system: K-562 leukemia
# [12] = system: MALME-3M melanoma
# [13] = system: MDA-MB-231 breast
# [14] = system: SF-268 CNS
# [15] = system: SF-295 CNS
# [16] = system: SF-539 CNS
# [17] = system: UACC-257 melanoma
# [18] = system: M14 melanoma
# [19] = system: RXF 393 renal
SMILES,growth [1],growth [2],growth [3],growth [4],growth [5],growth [6],growth [7],growth [8],growth [9],growth [10],growth [11],growth [12],growth [13],growth [14],growth [15],growth [16],growth [17],growth [18],growth [19]
O=C(O)CC1Sc2ccccc2NC1=O (stereo unspecified),89.1%,95.2%,104%,96.3%,195%,73.1%,81%,106%,108%,116%,70.4%,106%,108%,100%,104%,145%,98.5%,89.5%,
O=C(NCCN1CCC(O)CC1)c1cc2c(o1)C(=O)c1ccccc1C2=O,-50.9% (active),-77.5% (active),-98.6% (active),-66.6% (active),-75.9% (active),-67.4% (active),-56.3% (active),-57.7% (active),-78.3% (active),-97.6% (active),2.8% (active),-99.2% (active),-24.6% (active),-54.8% (active),-96.2% (active),-97.5% (active),-86.9% (active),-85.3% (active),-99% (active)
O=C(CCl)N1c2cccc3cccc(c23)N(C(=O)CCl)C1c1cn(-c2ccccc2)nc1-c1cccc([N+](=O)[O-])c1,90.1%,98.8%,104%,94.5%,103%,117%,77.1%,107%,95.5%,98%,33.3%,108%,85.7%,99.4%,103%,96.5%,103%,84.8%,99.9%
Nc1nc(I)c2ncn(C3OC(CO)C(O)C3O)c2n1 (stereo unspecified),112%,91.6%,105%,95.8%,110%,223%,88.9%,103%,103%,107%,118%,142%,101%,107%,,102%,103%,102%,78.4%
CCCCCCCC/C=C/CCCCCCCC1=NCC[N+]1(CCO)CCO,67.9%,71.1%,83.8%,74.8%,42.7%,46.4%,29%,81.9%,72.3%,78.9%,32.7%,96.2%,56.6%,75.2%,79.6%,90.3%,104%,71.4%,50.1%
c1ccc2[nH]c(SSc3nc4ncncc4[nH]3)nc2c1,32.1%,57.6%,73.5%,21.2%,42.7%,27.5%,35.6%,80%,16%,29.5%,17.1%,,36.1%,30.1%,-39% (active),8.16% (active),42%,8.49% (active),64.7%
C=C(C)C1CCC(=C)C2CCC3(C)OC12/C=C(/COC(C)=O)CCC3O (stereo unspecified),111%,102%,97.9%,103%,104%,60.6%,93.3%,74.2%,106%,100%,88.6%,137%,105%,105%,,104%,37.9%,109%,98.4%
Cc1c(C(N)=O)sc2nc(C)n(/N=c3\scc(-c4ccccc4)n3Cc3ccccc3)c(=O)c12,20.5%,30.9%,35.4%,24.2%,7.46% (active),-19.1% (active),24.9%,0% (active),50.7%,42.2%,8.42% (active),60.5%,43%,21.3%,,22.2%,4.85% (active),36.4%,-5.46% (active)
C=C(C=O)[C@@H]1CC=C(C=O)CC1,-4.9% (active),71.2%,-24.7% (active),-19.7% (active),-16.6% (active),-39.9% (active),5.01% (active),15.6%,-19.3% (active),-74.6% (active),-23.2% (active),-31.1% (active),-25.9% (active),-16.7% (active),-15.7% (active),-60.4% (active),-9.83% (active),14.8%,
Cc1cc(=O)[nH]c(N/N=C/c2cc(Br)ccc2O)n1,33.7%,40.5%,-15% (active),48%,-1.75% (active),55%,19.5%,23.4%,7.2% (active),41.7%,22.5%,,35.5%,25.2%,5.67% (active),16.3%,14.1%,10%,70.2%
CCCCCCCC/C=C\CCCCCCCC(=O)Oc1cccc2cccnc12,105%,97%,97.6%,96.4%,96.1%,236%,71%,101%,105%,78.5%,73.9%,117%,106%,90.8%,,102%,2.81% (active),90.3%,47.6%
Clc1ccc(-c2nnc(-c3ccco3)o2)cc1,91.9%,91.7%,93.6%,80.9%,108%,72.6%,99.1%,96.8%,86.8%,99.5%,93.3%,113%,99%,101%,112%,106%,93.5%,101%,
C=C1C(=O)O[C@H]2[C@H]1CC/C(Cn1cc(CNCCc3c[nH]c4ccccc34)nn1)=C\CC[C@@]1(C)O[C@@H]21,95%,101%,86.8%,86.3%,104%,61.6%,3.17% (active),95.7%,99.1%,104%,32%,76%,92.4%,95.8%,102%,81.1%,77.4%,84.3%,85.4%
CCOC(=O)c1sc2ccc(NCc3nc[nH]c3C)cc2c1NC(=O)c1cc(OC)c(OC)c(OC)c1,85.7%,84.3%,91%,93.9%,92.6%,75.1%,84.8%,101%,84.8%,86.7%,44.2%,80.1%,73.3%,98%,97.3%,91.7%,,96.8%,79.2%
C(=C\c1nc2ccccc2[nH]1)/c1nc2ccccc2[nH]1,96.5%,92.6%,98.6%,110%,103%,95%,98%,99.1%,113%,107%,90%,,90.4%,110%,100%,104%,86.6%,100%,122%
CC(C)OCCCNCC(=O)Nc1ccc(S(=O)(=O)c2ccc(NC(=O)CNCCCOC(C)C)cc2)cc1,101%,104%,118%,85.9%,94.9%,50.2%,93.3%,106%,93.5%,113%,36.8%,99.7%,50.9%,106%,,79.4%,106%,100%,92.8%
CCCCCCNCc1cc(C(C)(C)C)cc(CNCCCCCC)c1O,-8.06% (active),-60.5% (active),-78.9% (active),-90.1% (active),-76.3% (active),-36.3% (active),-66% (active),-85.4% (active),-90.5% (active),-78.7% (active),-48.8% (active),-73.2% (active),-83.6% (active),9.67% (active),29.4%,-89.9% (active),-84.1% (active),-88.6% (active),-93.3% (active)
